# Bioassay records (PubChem)
# ADAM17 inh: ADAM17 inhibitors, primary screen, biochemical, QFRET | Disintegrin and metalloproteinase domain-containing protein 17 (Homo sapiens), P78536 | inhibition, % at 6.95 µM | recombinant ADAM17, EDANS/DABCYL FRET peptide cleavage | 370,000 tested, 0.83% active;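 active = inhibition above the mean of compounds lying between control limits plus 3 SD, set per campaign, cut at about 8.5% in these data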;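 note: 0% = DMSO-only wells as the low control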
# Target sequence (P78536 215-824 limits assumed): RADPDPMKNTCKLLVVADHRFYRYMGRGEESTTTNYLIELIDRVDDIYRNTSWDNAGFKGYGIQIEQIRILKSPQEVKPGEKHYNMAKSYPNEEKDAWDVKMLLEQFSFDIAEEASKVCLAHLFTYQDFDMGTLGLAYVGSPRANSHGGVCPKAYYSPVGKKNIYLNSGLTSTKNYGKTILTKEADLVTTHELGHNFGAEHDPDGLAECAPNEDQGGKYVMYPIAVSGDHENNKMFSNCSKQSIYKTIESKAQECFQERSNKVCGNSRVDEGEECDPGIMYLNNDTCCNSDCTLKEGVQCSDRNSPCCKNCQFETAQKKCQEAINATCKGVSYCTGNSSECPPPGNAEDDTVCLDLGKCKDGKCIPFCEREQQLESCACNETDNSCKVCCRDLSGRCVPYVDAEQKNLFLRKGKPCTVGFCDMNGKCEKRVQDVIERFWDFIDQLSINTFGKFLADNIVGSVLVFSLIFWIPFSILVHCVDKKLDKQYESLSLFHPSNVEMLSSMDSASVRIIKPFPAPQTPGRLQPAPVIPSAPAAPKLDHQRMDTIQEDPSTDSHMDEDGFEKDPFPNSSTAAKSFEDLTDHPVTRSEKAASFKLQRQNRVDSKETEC
# GRIN3A LBD mod: binders of NR3A ligand-binding domain, primary screen, biophysical, differential scanning fluorimetry, uHTS | 340,000 tested, 2.5% active | AID 1259313, 2017 | NR3A LBD differential scanning fluorimetry, Tm shift; 0% = protein alone, 100% = glycine-bound protein | Tm shift relative to glycine control, % at 25 µM | Glutamate receptor ionotropic, NMDA 3A (GRIN3A) ligand-binding domain;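 active = melting temperature shift of at least 10% of the positive control shift, at one fixed dose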
# proKLK7 act: proKLK7 zymogen activators, primary screen, biochemical, fluorescence intensity | Kallikrein-7 (Homo sapiens), P49862 | purified proKLK7, EDANS-DABCYL substrate fluorescence; 100% is mature enzyme control, 0% vehicle | activation, % at 7 µM | 370,000 tested, 0.9% active | AID 652039, 2013;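 active = activation above the mean of all tested compounds plus 3 SD, computed per campaign excluding outliers beyond control limits, cut at about 13% in these data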
# FAS TE block: FAS thioesterase domain inhibitors, primary screen, biochemical, fluorescence intensity, uHTS; recombinant FAS-TE, OMFH fluorogenic substrate, fluorescence endpoint; inhibition, % at 15 µM; 360,000 tested, 0.67% active; AID 602261, 2012;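 active = compounds whose normalised, plate-corrected inhibition of enzyme fluorescence in the single-dose primary screen is 50% or more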;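 note: 0% = DMSO with enzyme and 100% = substrate without enzyme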
# ADAM10 inh: human ADAM10 inhibitors, primary screen, biochemical, QFRET, HTS. inhibition, % at 7 µM. Disintegrin and metalloproteinase domain-containing protein 10 (Homo sapiens), O14672. 370,000 tested, 0.62% active. recombinant ADAM10, EDANS/DABCYL FRET peptide cleavage, 3 h. AID 720582, 2013;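 active = inhibition above a per-campaign cutoff equal to the mean of compounds falling between control-based bounds plus 3 SD, cut at about 20% in these data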;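 note: 0% = DMSO wells while the 100% control is not disclosed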
# ADAM10 confirm: human ADAM10 inhibitors, confirmation, biochemical, QFRET, triplicate. shares compounds with ADAM10 inh. ADAM10 QFRET peptide cleavage, EDANS fluorescence. inhibition, % at 6.95 µM. 2,100 tested, 1% active. AID 743208, 2013;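 active = inhibition above about 20% chosen separately for each screening run, limit read from the data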;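 note: 0% = DMSO wells and 100% = marimastat wells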
# ADAM17 counter: ADAM17 inhibitors, counter-screen for ADAM10 exosite inhibitor project, biochemical, QFRET, high throughput. ADAM17 QFRET peptide cleavage, EDANS fluorescence. shares compounds with ADAM10 inh. AID 743214, 2013. 2,100 tested, 0.5% active. inhibition, % at 6.95 µM;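 active = mean triplicate inhibition above the solvent-only control wells' mean plus 3 SD, cut at about 12% in these data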;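 note: 0% = DMSO wells and 100% = marimastat wells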
# ADAM10 counter: ADAM10 inhibitors, counter-screen for ADAM17 exosite inhibitor project, biochemical, FRET, human ADAM10; shares compounds with ADAM17 inh; recombinant ADAM10, EDANS/DABCYL FRET peptide cleavage, 3 h; inhibition, % at 6.95 µM; 2,900 tested, 47% active;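 active = mean inhibition over the triplicate runs exceeds the activity threshold set in the earlier primary screen, cut at about 20% in these data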;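 note: 0% = DMSO wells and 100% = marimastat wells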
# ADAM17 confirm: ADAM17 inhibitors, hit retest, confirmation, biochemical, QFRET peptide cleavage. shares compounds with ADAM17 inh. recombinant ADAM17, EDANS/DABCYL QFRET peptide cleavage. inhibition, % at 6.95 µM. 2,900 tested, 65% active;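 active = mean inhibition across replicates above the hit cutoff set in the primary screen, cut at about 8.5% in these data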;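 note: 0% = DMSO wells and 100% = marimastat wells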
# * hit, by the source's call; . = not tested or not shown. The list is not random: actives were taken first. Their share in the collection is about 4.6%.
SMILES,ADAM17 inh,GRIN3A LBD mod,proKLK7 act,FAS TE block,ADAM10 inh,ADAM10 confirm,ADAM17 counter,ADAM10 counter,ADAM17 confirm
O=C(O)c1ccc(/C=C/c2ccc3cccc(O)c3n2)cc1,1.7,-0.4,6.8,-0.1,-4.1,.,.,.,.
O=C(COC(=O)c1ccccc1C(=O)OCC(=O)NCCc1c[nH]c2ccccc12)NCCc1c[nH]c2ccccc12,9.1*,3.9,0.3,9.4,24.8*,7.2,2.1,27.6*,10.9*
COc1ccc(NS(=O)(=O)c2cccc(NC(=O)CCC(=O)c3ccc(Cl)cc3)c2)cc1,14.2*,26.1*,-0.5,24.6,29.5*,6.7,2.5,34.0*,19.2*
CC(C)=CCC[C@@]1(C(=O)O)[C@H]2CC=C(CO)[C@@H]1CC/C(C)=C/CC/C(C)=C/C2,-0.9,.,0.1,.,-1.6,.,.,.,.
O=C(Cc1c(Sc2ccccc2)c2ccccc2n1Cc1ccccc1)NCCO,14.1*,-0.8,0.8,11.8,30.1*,5.3,1.5,14.8,9.1*
O=S(=O)(N/N=C/c1cn(Cc2ccccc2)c2ccccc12)c1ccccc1,9.6*,5.2,-0.6,24.4,24.2*,10.7,3.5,35.5*,18.7*
Cn1cnnc1Sc1cc(N2CCN(S(=O)(=O)c3ccc(Cl)c(Cl)c3)CC2)ccc1[N+](=O)[O-],-4.2,-3.3,0.8,18.3,8.4,.,.,.,.
CCc1c(C#N)c(SCCC(=O)Nc2ccc(F)cc2)nc2c1C(=O)CC(C)(C)C2,10.0*,1.7,0.2,29.6,31.3*,6.1,1.6,33.0*,13.2*
COc1cccc(N2CCN(CC(=O)NCc3ccco3)CC2)c1,-2.6,.,0.2,.,-9.4,.,.,.,.
O=S1(=O)N[C@@H](Cc2ccccc2)COc2cc(N3CCCCC3)ccc21,-1.2,.,0.5,.,1.5,.,.,.,.
CCOc1ccccc1NC(=O)COC(=O)C(CC)c1ccccc1 (stereo not given),11.4*,-0.3,0.6,27.1,21.7*,1.8,-0.1,15.8,5.0
O=C(NC1CCCCC1)c1ccc2ccccc2c1,0.3,.,-0.4,-3.7,-3.6,.,.,.,.
Cc1ccc(Cn2cc(CN3[C@@H](CC(C)C)COc4cccc(F)c4S3(=O)=O)nn2)cc1,-2.7,.,0.1,.,-4.0,.,.,.,.
Cc1cccc(OCCNC(=O)c2cccc(Oc3ccc(C(F)(F)F)cc3[N+](=O)[O-])c2)c1,14.0*,-5.2,0.3,29.8,32.3*,10.6,3.9,34.1*,17.7*
NC(=O)c1ccc(-c2noc(-c3ccccc3F)n2)cc1,-3.9,-1.9,0.0,-10.3,-4.6,.,.,.,.
Cc1ccccc1N=C1NC(=O)/C(=C/c2cccn2C)S1,9.9*,-1.9,-0.4,3.1,27.4*,-0.7,6.0,16.6,12.6*
CC(C)(C)C(=O)Cn1c(=N)n(Cc2ccccc2)c2ccccc21,3.9,0.8,-1.0,9.7,0.2,.,.,.,.
O=C(COCC(=O)Nc1cccc(C(F)(F)F)c1)Nc1cccc(C(F)(F)F)c1,14.5*,9.9,-0.3,41.2,35.2*,-0.1,0.3,41.7*,17.4*
C=CCC[C@H](Cc1ccc(F)cc1)C(=O)OC[C@@H](Cc1c[nH]c2ccccc12)NC(=O)[C@@H](CC=C)CC(=O)N[C@@H](CO)Cc1ccccc1,11.3*,15.9*,0.9,16.0,22.5*,8.8,2.5,7.5,7.0
COc1ccc2c(c1)C1C=CCC1C(c1cc3c(cc1Br)OCO3)N2 (stereo not given),9.1*,-6.0,0.1,17.6,22.2*,3.0,2.1,-2.5,0.1
CCCn1c(CN2CCN(c3cccc(Cl)c3)CC2)nc2c1c(=O)n(C)c(=O)n2C,3.7,-2.5,0.7,34.2,4.5,.,.,.,.
C[C@@H]1CCC(=O)N(CC[C@H](Sc2ccc(Br)cc2)c2ccccc2)CC1,16.1*,1.8,1.2,27.7,21.5*,6.1,2.8,21.3*,11.4*
C=CCC[C@H](Cc1ccc(F)cc1)C(=O)OC[C@H](Cc1c[nH]c2ccccc12)NC(=O)[C@H](CC=C)CC(=O)N(CCO)Cc1ccccc1,11.9*,-2.5,0.3,19.6,24.4*,17.0,5.0,36.2*,17.6*
O=c1oc(-c2ccccc2[N+](=O)[O-])nc2ccccc12,-0.7,0.6,-0.1,41.2,-4.8,.,.,.,.
C[C@H](NC(=O)c1nc[nH]c1C(=O)NC(c1ccccc1)c1ccccc1)C(=O)OC(C)(C)C,13.6*,-13.0,0.1,26.1,24.4*,3.5,2.3,43.1*,24.0*
CCOC(=O)C1C(C(=O)OC)=C(c2ccc(F)cc2)c2ccccc2N1S(=O)(=O)C(F)(F)F (stereo not given),-8.1,-3.1,0.4,9.2,-22.7,.,.,.,.
COc1ccc(/C=N/NC(=O)c2[nH]c(C)c(C(=O)N/N=C/c3ccc(OC)cc3)c2C)cc1,-1.0,9.3,0.4,-10.2,-0.3,.,.,.,.
CCn1c(CNc2nc(-c3ccccc3)cs2)nnc1SCC(=O)NCc1ccccc1,10.7*,-3.4,1.0,8.8,20.3*,2.2,0.2,9.9,12.7*
CNC(=S)N(CCc1c(C)[nH]c2ccc(C)cc12)Cc1cccs1,9.8*,1.2,0.4,20.0,21.8*,1.8,2.0,16.3,10.0*
